From PubChem BioAssay (NCATS)
Results filed as inconclusive are left out. A number with no mark means an inactive call. Active and inactive are the calls of the source. The call rests on the fitted dose curve; in most records, active means well fitted inhibition curve with a large enough effect; inconclusive means small, poorly fitted or top-dose-only effect; inactive means no such curve, though single readings can be large or run the other way.

tested on: Zika virus NS2B-NS3 protease (linked construct); assay: Primary screen NINDS Rhodamine qHTS for Zika virus inhibitors (AID 1347160); details: purified NS2B-NS3 protease, Rhodamine110 substrate fluorescence; series mostly up to 33.1 µM; activity change, negative = inhibition: at the top concentration; further: nearly all actives have a fitted effect of over 55% in size
In short: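 Purified linked NS2B-NS3 protease (NS2B hydrophilic domain joined to NS3 protease by flexible linker), 25 nM in 10 mM Tris-HCl pH 8.0, 0.01% Tween 20. Compounds titrated, 15 min preincubation at room temperature; 1.5 microM Rhodamine110 substrate, FITC fluorescence change over 15 min.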
On the % scale 0 is the no-effect control and ±100 the full control effect.

Point of comparison: `CC1C2=CC(=O)OC2(O)CC2C1CCC1C(C)(C)CCC(O)C21C` (stereo unspecified), “activity change, negative = inhibition” value -6.48%. Against it:
- CC(C)(O)C1CC=C(C(=O)OC[C@H]2O[C@@H](Oc3cc(C(=O)O)cc(O)c3O)[C@H](O)[C@@H](O)[C@@H]2O)CC1 (stereo partly specified) — lower, -22.5%
- COc1cc(C(O)C2COC(c3ccc(OC4OC(CO)C(O)C(O)C4O)c(OC)c3)C2CO)ccc1O (stereo unspecified) — lower, -21.2%
- COc1ccc(OC2OC(CO[C@@H]3O[C@@H](C)[C@H](O)[C@@H](O)[C@H]3O)C(O)C(O)C2O)cc1OC (stereo partly specified) — lower, -10.7%

`COC(=O)C1=CO[C@@H](O[C@@H]2O[C@H](CO)[C@@H](O)[C@H](O)[C@H]2O)[C@H]2[C@@H]1C=C[C@]21C=C([C@H](C)OC(=O)/C=C/c2ccc(O[C@@H]3O[C@H](CO)[C@@H](O)[C@H](O)[C@H]3O)cc2)C(=O)O1` was tested, and the “outcome” value was “inactive [at 15.1 µM]”.
`COc1cc(O)c2c(c1Cl)CC(C)OC2=O` (stereo unspecified) was tested, and the “outcome” value was “inactive”.

Point of comparison: `C=C1C[C@@]2(O)O[C@@]3(C[C@H]2C(C)C)[C@@H](C)CC[C@@H]13`, “activity change, negative = inhibition” value -4.48% [at 57.1 µM]. Against it:
- O=C1C[C@@]2(C(=O)N1)C(=O)N(Cc1ccc(Br)cc1F)C(=O)c1cccn12 — lower, -13.6% [at 57.1 µM]
- O=c1[nH]ccc2nc(-c3ccc(CN4CCC(c5nc(-c6ccccn6)n[nH]5)CC4)cc3)c(-c3ccccc3)cc12 — higher, 4.44% [at 57.1 µM]
- CC(C)CC[C@@H](O)[C@](C)(O)[C@H]1CC[C@@]2(O)C3=CC(=O)[C@@H]4C[C@@H](O)[C@@H](O)C[C@]4(C)[C@H]3CC[C@]12C — higher, 5.65% [at 57.1 µM]

In the case of `C=C1Cc2c(Cl)cc3[nH]c4c5c3c2[C@@]2(O)[C@@H]1C[C@@H]2C(C)(C)O[C@H]5C1CC[C@@]2(O)[C@@]35O[C@@H]3[C@H]3OC(C)(C)[C@H]3O[C@H]5CC[C@]2(C)[C@@]41C` (stereo partly specified), the “activity change, negative = inhibition” value is reported as -14.9% [at 15.1 µM].
